CDK5 p35 inh = blocks human CDK5/p35 kinase activity; hit rate 0.01% among 330,000; AID 488839; inhibition, % at 10 µM; Recombinant CDK5/p35, ADP-Glo luminescence, 60 min;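 active = highest replicate inhibition of at least 50% and at least 75% of replicates reaching 50%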;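 also: plate controls were DMSO neutral control for no effect and GW8510 at 10 µM for full effect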
SIRT5 block = blocks human SIRT5 desuccinylation of peptide. hit rate 1.1% among 330,000. Q9NXA8. AID 652115. Purified SirT5, succinyl-peptide AMC, trypsin-coupled fluorescence. inhibition, % at 15 µM; in the data active = inhibition above about 15%
Target sequence (Q9NXA8 whole entry, looked up): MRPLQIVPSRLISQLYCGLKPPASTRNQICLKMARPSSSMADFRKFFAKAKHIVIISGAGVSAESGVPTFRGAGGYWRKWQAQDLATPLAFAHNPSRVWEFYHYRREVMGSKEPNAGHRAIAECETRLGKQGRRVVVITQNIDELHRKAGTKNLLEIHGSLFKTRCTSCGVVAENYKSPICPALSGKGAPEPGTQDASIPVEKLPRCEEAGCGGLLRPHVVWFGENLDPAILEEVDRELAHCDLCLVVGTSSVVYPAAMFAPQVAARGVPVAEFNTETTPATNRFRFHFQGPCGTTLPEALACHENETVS
dFosB activator = mouse delta FosB homodimer activation; AID 493131; purified delta FosB, TAMRA-CDK5 oligo fluorescence polarization; percent of positive-control signal above neutral wells; activation, % at 25 µM; hit rate 0.99% among 340,000;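 active = mean activation above about 17%, with every replicate also reaching it, limit read from the data, passing the limit was not always enough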
FGF22 binding = shifts melting point of recombinant human FGF22. Q9HCT0. recombinant FGF22 thermal shift, SYPRO orange fluorescence; percent of sucrose octasulfate shift, DMSO zero. activity (Tm shift, normalised), % at 9.99 µM. hit rate 1.5% among 340,000. AID 651658;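 active = mean Tm shift, scaled 0 neutral to 100 positive control, at about 1.3% or above, every replicate too, limit read from the data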
Target sequence (Q9HCT0 whole entry, looked up): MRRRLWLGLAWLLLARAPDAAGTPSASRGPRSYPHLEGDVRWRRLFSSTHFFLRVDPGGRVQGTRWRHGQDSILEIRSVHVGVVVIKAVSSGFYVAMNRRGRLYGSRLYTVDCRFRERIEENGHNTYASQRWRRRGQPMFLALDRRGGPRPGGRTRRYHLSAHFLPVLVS
PglD inh = PglD (C. jejuni) enzyme inhibition; hit rate 0.098% among 360,000; purified PglD enzyme, DTNB colorimetric CoA detection; inhibition, % at 12.5 µM; AID 602405; in the data active = inhibition above about 16%, passing the limit was not always enough
PvdQ acylase = blocks Pseudomonas aeruginosa PvdQ acylase activity. purified PvdQ acylase, fluorescence plate reader. hit rate 0.063% among 340,000. AID 488965. inhibition, % at 10 µM; in the data active = inhibition above about 30%, passing the limit was not always enough;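 also: 0% = vehicle neutral wells and 100% = reference inhibitor wells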
The depositor's hits bear a star; / = no result shown; ! = not active in a repeat. Sampled rows, rich in hits. Any-hit rate of the full collection: about 2.8%.

SMILES | CDK5 p35 inh | SIRT5 block | dFosB activator | FGF22 binding | PglD inh | PvdQ acylase
CC(C)[C@@H](C)NC(=O)N(C)C[C@@H]1OCc2ccccc2-c2c(n(C)c3ccccc23)C(=O)N([C@@H](C)CO)C[C@@H]1C | / | 19* | / | 0 | 1 | /
COc1ccc2ccccc2c1C1CC(=O)N2CN(C3CCCCC3)CSC2=C1C#N (configuration not stated) | 3 | 17* | -8 | 0 | 6 | 11
COc1ccc(S(=O)(=O)N(C)C[C@@H]2Oc3c(NS(C)(=O)=O)cccc3C(=O)N([C@@H](C)CO)C[C@H]2C)cc1 | 1 | 20*! | -4 | 0 | -1 | -1
Cc1ccc(S(=O)(=O)Nc2ccc3c(c2)C(=O)N([C@@H](C)CO)C[C@H](C)[C@@H](CN(C)CC2CCCCC2)OCCCC[C@H](C)O3)cc1 | / | -1 | / | 0 | 1 | /
CO[C@H]1CN(C)C(=O)c2ccc(NS(C)(=O)=O)cc2OC[C@H](C)N(Cc2cccnc2)C[C@H]1C | / | 2 | / | 0 | -4 | /
C[C@@H]1CN([C@H](C)CO)C(=O)c2cc(NS(=O)(=O)c3ccc(Cl)cc3)ccc2O[C@@H](C)CCCCO[C@@H]1CN(C)Cc1ccccc1 | / | 21* | / | / | 0 | /
O=C(CCc1nnc(CCCc2ccccc2)o1)NCCCC1CCCC1 | -5 | -3 | -3 | 43* | / | 4
Cc1noc(C)c1NC(=O)NCC[C@@H]1CC[C@@H](NC(=O)Cc2cccnc2)[C@@H](CO)O1 | / | 6 | / | 0 | 2 | /
COc1ccc(CN(C)C[C@@H]2OCCCC[C@H](C)Oc3ccc(N(C)C)cc3C(=O)N([C@H](C)CO)C[C@@H]2C)cc1 | / | 6 | / | 0 | 5 | /
c1cnc2ncc3sccc3c2c1 | 0 | 1 | -5 | 43* | / | -19
COc1cc2[nH]c3c(Cl)ncnc3c2cc1OC | 0 | / | -1 | / | -5 | -4
O=C1N/C(=C\c2ccsc2)C(=O)N1Cc1ccc(F)cc1 | 1 | 0 | 10 | 0 | -4 | 8
O=C(Nc1cccc(Cl)c1)N[C@@H]1CC[C@H](CCn2cc(Cc3ccccc3)nn2)O[C@@H]1CO | / | -3 | / | 0 | 4 | /
NC(=O)CNc1n[nH]c(=S)[nH]c1=O | 0 | 7 | 6 | 43* | / | 10
COc1ccc(N2CS(=O)CC2=O)cc1 (configuration not stated) | 0 | 1 | 5 | 43* | 5 | -8
C[C@@H]1CN([C@@H](C)CO)C(=O)Cc2cc(NC(=O)CCCCCC(=O)Nc3ccccc3N)ccc2O[C@H]1CN(C)C | / | 4 | / | 1 | 21* | /
O=C(COC(=O)c1ccc(Cl)nc1)c1ccc2c(c1)OCCO2 | 2 | -5 | -9 | 43* | / | -9
C/C(=N\NC(=O)c1ccccc1OCc1ccc(F)cc1)c1ccccn1 | 1 | 0 | -22 | 0 | -2 | 2
Cc1cccc(CCNC(=O)CCNC(=O)Cn2ccc3ccccc3c2=O)c1 | -1 | / | 5 | / | 4 | 6
Cc1noc(C)c1S(=O)(=O)N(C)C[C@H]1Oc2ccc(NC(=O)Cn3cnnn3)cc2CC(=O)N([C@H](C)CO)C[C@H]1C | / | 28* | / | 0 | 1 | /
COC(=O)c1ccccc1S(=O)(=O)N1CCC(C(=O)NCc2ccccn2)CC1 | / | / | / | 43* | 2 | /
C[C@H]1CN([C@@H](C)CO)C(=O)c2cccc(NC(=O)c3nc4ccccc4s3)c2O[C@H]1CN(C)Cc1ccc(C(F)(F)F)cc1 | / | 27* | / | 0 | 1 | /
Cc1ccc(S(=O)(=O)N(CC(=O)N/N=C/c2ccccc2C(=O)O)c2cc(Cl)cc(Cl)c2)cc1 | 0 | -3 | -1 | 43* | / | -8
C[C@H]1CN([C@@H](C)CO)C(=O)Cc2cc(NC(=O)CCC(F)(F)F)ccc2O[C@H]1CN(C)C | / | -2 | / | 0 | 0 | /
COc1ccc(C(=O)CC(=O)c2ccccc2O)cc1OC | 3 | -4 | -8 | 56* | / | -2
SMILES | CDK5 p35 inh | SIRT5 block | dFosB activator | FGF22 binding | PglD inh | PvdQ acylase
COC(=O)c1c(NC(=O)C2(C)Cc3ccccc3C(=O)O2)sc2c1CCCC2 (configuration not stated) | -2 | 19* | -11 | / | -1 | 10
CCOC(=O)c1cnc2ccc(OC)cc2c1Nc1ccc(N2CCN(C)CC2)cc1 | 1 | 2 | 36* | 0 | -9 | 4
CN(C)c1ccc(C(=O)OCC(=O)Nc2ccc(S(N)(=O)=O)cc2)cc1 | 2 | 4 | 82* | / | 0 | -11
COc1ccc(NC(=O)c2nnn(CC(=O)Nc3ccc4c(c3)OCO4)c2N)cc1OC | 0 | -3 | -4 | 0 | 3 | -4
CC(C)C#Cc1ccc2c(c1)O[C@H](CN(C)Cc1ccncc1)[C@H](C)CN([C@@H](C)CO)S2(=O)=O | / | / | / | 0 | -2 | /
Cc1ccccc1CN1N=C(/C=C/c2ccccc2)CCC1=O | 2 | 5 | -2 | 45* | -2 | 4
C[C@H](CO)N1C[C@H](C)[C@@H](CN(C)Cc2cccnc2)Oc2cc(C#CC3CCCCC3)ccc2S1(=O)=O | / | -7 | / | 0 | -2 | /
O=C(COC(=O)Cn1cnc2ccccc21)Nc1cc(S(=O)(=O)N2CCOCC2)ccc1Cl | -1 | 2 | -8 | 0 | 2 | -8
Cc1nn(CC(=O)NCCCN2CCC(Cc3ccccc3)CC2)c(=O)c2cc(-c3ccccc3)nn12 | 0 | 25* | -2 | 0 | 4 | -8
C/C(=N/NC(=O)c1ccco1)c1cccc(NC(=O)c2ccc(C)s2)c1 | 0 | 0 | -12 | 1.5* | -2 | -10
CN1C(=O)c2cc(NC(=O)Cc3ccccc3)ccc2OC[C@H]2O[C@H](CC(=O)O)CC[C@H]21 | / | -6 | / | 0 | 1 | /
CCCC#Cc1ccc(CC[C@H]2O[C@H]3CC[C@@H](CO)O[C@H]3C[C@H]2NS(=O)(=O)c2ccccc2)cc1 | / | 20* | / | / | / | /
CCNC(=O)COc1ccc2ccccc2c1 | -3 | / | -5 | / | 2 | 35*
CC(=O)Nc1cccc(NC(=O)c2ccc(COc3ccccc3)cc2)c1 | -1 | / | 4 | 43* | -1 | -14
Clc1nc2ccccc2cc1/C=N/Nc1nc2ccccc2[nH]1 | 3 | -2 | 18* | 0 | / | -14
CCC(=O)N1CC[C@H]2[C@H](CO)Nc3ccc(-c4ccc(F)cc4)cc3[C@H]21 | / | 0 | / | 0 | -1 | /
Cc1c(C(=O)N(Cc2ccc(F)cc2)C2CCS(=O)(=O)C2)oc2ccccc12 (configuration not stated) | -1 | -1 | -14 | 0 | -1 | -11
CCNC(=O)C[C@@H]1CC[C@@H]2[C@@H](COc3ccc(NC(=O)Nc4cccc(OC)c4)cc3C(=O)N2C)O1 | / | / | / | 0 | 0 | /
CCNC(=O)COc1cccc2ccccc12 | 1 | / | 3 | / | -1 | -21
COc1ccc(COCC(O)CN2CCC(C(N)=O)CC2)cc1OC (configuration not stated) | 1 | 0 | -3 | 44* | / | -18

Screening results deposited in PubChem by Broad Institute.
